Assay [1] is described as follows: qHTS RealTime-Glo MT Cell Viability Assay in HepG2 cells - 40 hour (AID 1224870). Note: nearly all actives have a fitted effect of over 50% in size. The essentials:
(§1)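 HepG2 cells (600/well) mixed with RealTime-Glo MT reagent, settled 5 h at 37 C/5% CO2 before compound addition. Nonlytic NanoLuc luminescence from viable-cell prosubstrate reduction read repeatedly during 40 h treatment at 37 C.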

The nature of assay [2]: qHTS RealTime-Glo MT Cell Viability Assay in HepG2 cells - 8 hour (AID 1224873). Note: nearly all actives have a fitted effect of over 55% in size. The essentials: as §1
Assay [3] can be described thus: qHTS RealTime-Glo MT Cell Viability Assay in HEK293 cells - 40 hour (AID 1224874). Note: nearly all actives have a fitted effect of over 50% in size. Note: potency is the fitted concentration of half-maximal effect. The settings on record: RealTime-Glo luminescence; max response: hits give low values. The method, boiled down:
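Kinetic, non-lysing viability readout. Seed HEK293 (600/well) with reagent, incubate 5 h at 37 C/5% CO2, pin 23 nL compound in DMSO, incubate at 37 C, read luminescence at 0, 8, 16, 24, 32, 40 h.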

Assay [4] in a line: A CellTox Green Cytotoxicity Assay to monitor cytotoxicity in HepG2 cells - 16 hour (AID 1224876). Note: nearly all actives have a fitted effect of over 45% in size. Note: potency is the fitted concentration of half-maximal effect. The essentials: (§2)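 Cytotoxicity was tracked as dead-cell DNA fluorescence in HepG2 cells treated with test compounds at 37 C; each time-point value comes from one kinetic series spanning 0, 8, 16, 24, 32 and 40 h.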
Assay [5] can be described thus: qHTS RealTime-Glo MT Cell Viability Assay in HepG2 cells - 32 hour (AID 1224877). Note: nearly all actives have a fitted effect of over 55% in size. The method, boiled down:
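HepG2 cells were seeded at 600 cells/well together with NanoLuc luciferase and a cell-permeant prosubstrate, preincubated 5 h at 37 C/5% CO2, then pin-dosed with compounds in DMSO. Nonlytic luminescence from viable cells was read at each time point.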

Assay [6] in a line: A CellTox Green Cytotoxicity Assay to monitor cytotoxicity in HepG2 cells - 24 hour (AID 1224878). Note: nearly all actives have a fitted effect of over 45% in size. Note: potency is the fitted concentration of half-maximal effect. The essentials:
as §2

The nature of assay [7]: A CellTox Green Cytotoxicity Assay to monitor cytotoxicity in HepG2 cells - 40 hour (AID 1224879). Note: nearly all actives have a fitted effect of over 40% in size. The essentials:
as §2

Assay [8] is described as follows: qHTS RealTime-Glo MT Cell Viability Assay in HEK293 cells - 16 hour (AID 1224872). Note: nearly all actives have a fitted effect of over 50% in size. Note: potency is the fitted concentration of half-maximal effect. The essentials: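 HEK293 cells were seeded at 600 cells/well together with NanoLuc luciferase and cell-permeant prosubstrate, preincubated 5 h at 37 C/5% CO2, then given compound in DMSO by pintool. Luminescence from viable-cell prosubstrate reduction was read repeatedly over 40 h.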

Assay [9] in a line: A CellTox Green Cytotoxicity Assay to monitor cytotoxicity in HEK293 cells - 24 hour (AID 1224875). Note: nearly all actives have a fitted effect of over 45% in size. Note: potency is the fitted concentration of half-maximal effect. The essentials: (§3)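 Real-time, in one plate: 600 HEK293 cells/well with dead-cell DNA dye, pinned compound after 5 h, 37 C incubation over 40 h; viable cells give no appreciable fluorescence.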
Assay [10] in a line: A CellTox Green Cytotoxicity Assay to monitor cytotoxicity in HEK293 cells - 40 hour (AID 1224871). Note: nearly all actives have a fitted effect of over 45% in size. Note: potency is the fitted concentration of half-maximal effect. The essentials: as §3

“And” between values parts separate entries of the source, which are not always exact repeats. Identical values can stand only once. Records with an inconclusive call do not appear. A number with no mark means an inactive call. The source made the active and inactive calls. Calls come from the whole dose curve; as a rule, active = well fitted curve in the direction sought with a large enough effect in the repeat runs; inconclusive = weak or mixed curves; inactive = no such curve, though single readings can be large; an effect the other way counts as inactive or inconclusive.
% is set by controls: 0 for no effect and ±100 for the full control effect.

Turning to `CCOC(=O)NC(C)(C)Cc1ccc(Cl)cc1`, the Potency entry in [1], in assay [4], in assay [5], in assay [6] and in [7] was “inactive” each time. In addition, in assay [2], the outcome was inactive. For the same compound, the max response in assay [3] was 0.66%.
Turning to `O=c1[nH]c2ccccc2n1C1CCNCC1`, the Potency result in [1], in assay [8], in [9], in [4], in assay [5] and in assay [6] was “inactive” each time. Further, the Potency result in [7] was “inactive”. The max response in assay [3] is 2.11%.
On to `Clc1nc(Cl)nc(Nc2ccccc2Cl)n1`, for which the Potency entry in assay [1], in assay [9], in assay [4], in [5], in assay [6] and in assay [7] was “inactive” in each case. In addition, the result in assay [2] was inactive. The max response in assay [3] is 11.5%.
`CCC1(c2cccc(O)c2)CCCCN(C)C1` (stereo unspecified): the Potency result in assay [1], in assay [8], in [9], in [4], in [5] and in assay [6] was “inactive” in each case. The Potency result in [7] is “inactive”. Further, the call in [2] was inactive. For the same compound, the max response in assay [3] was 3.71%.
For the compound `c1cncc([C@@H]2CCCCN2)c1`, the Potency entry in assay [1], in assay [8], in [9], in assay [4], in assay [5] and in assay [6] was “inactive” throughout. Further, in [2], the call was inactive.
Consider `OCC(Cl)CCl` (stereo unspecified), for which the Potency entry in [10], in assay [8], in [9], in assay [4], in [5] and in [6] was “inactive” throughout. For the same compound, the compound was called inactive in assay [2]. In addition, the max response in [3] is -0.453%.
Take `C=CCc1cc(OC)c2c(c1)OCO2`: the Potency entry in assay [1], in [8], in assay [4], in assay [5], in assay [6] and in [7] was “inactive” throughout. Also, the compound was called inactive in assay [2]. In addition, the max response in assay [3] is 8.43%.
For the compound `COC[C@@H](NC(C)=O)C(=O)NCc1ccccc1`, the Potency entry in assay [10], in [8], in assay [9], in [4], in assay [5] and in [6] was “inactive” throughout. Further, the Potency result in assay [7] was “inactive”. The compound was called inactive in assay [2]. For the same compound, in assay [3], the max response was 5.22%.
As to `ClCCN1CCCC1`, the Potency entry in assay [10], in assay [8], in assay [9], in [4], in [5] and in assay [6] was “inactive” each time. Besides, the Potency result in assay [7] was “inactive”. The compound was called inactive in assay [2]. Further, in assay [3], the max response was 8.04%.
For `Cc1cccc2sc3nncn3c12`, the Potency entry in [1], in assay [8], in assay [9], in assay [4], in assay [5] and in [7] was “inactive” in each case. The compound was called inactive in [2]. Further, in assay [3], the max response was 22%.
Take `CCOP(=S)(OCC)SCCl`: the Potency entry in [1], in assay [9], in [4], in assay [5] and in [6] was “inactive” in each case. For the same compound, the max response in assay [3] is -0.801%.
Consider `CCCN1CCC[C@@H]2Cc3nc(N)ncc3C[C@H]21`, for which the Potency is 16.9 µM (active) in assay [10], 16.9 µM (active) in assay [9], 21.3 µM (active) in assay [4] and 21.3 µM (active) in [6]. Also, the Potency result in assay [8] and in [5] was “inactive” in each case. Further, the compound was classed as inactive in assay [2]. Moreover, the max response in [3] was 3.64%.
`C=C1CC[C@@]2(O)[C@H]3Cc4ccc(O)c5c4[C@@]2(CCN3CC2CC2)[C@H]1O5`: the Potency result in assay [1], in assay [9], in assay [4], in assay [5], in assay [6] and in [7] was “inactive” each time. Also, the compound was classed as inactive in [2]. For the same compound, the max response in assay [3] is 9.06%.
With `C[C@H]1CCCC(=O)CCC/C=C/c2cc(O)cc(O)c2C(=O)O1`, the Potency entry in assay [1], in assay [9], in [4] and in [6] was “inactive” throughout. Moreover, the Potency is 37.5 µM (active) in [8] and 21.1 µM (active) in [3]. Also, the compound was called inactive in [2].
For `NC1(c2ccccc2)CCCCC1`, the Potency entry in assay [1], in assay [9], in assay [4], in assay [5], in assay [6] and in [7] was “inactive” each time. Also, the result in assay [2] was inactive. In assay [3], the max response is -3.55%.
For the compound `O=c1[nH]oc2c1CCNC2`, the Potency entry in assay [1], in assay [8], in assay [9] and in [5] was “inactive” each time. Also, in [2], the compound was classed as inactive. Moreover, the max response in [3] was 5.54%.
On to `O=C(Cl)c1ccccc1`, for which the Potency entry in [1], in assay [8], in assay [9], in assay [4], in [5] and in [7] was “inactive” throughout. The compound was classed as inactive in [2]. Moreover, the max response in assay [3] is -3.78%.
With `ClCCCCl`, the Potency entry in [1], in [8], in assay [9], in assay [4], in assay [5] and in [6] was “inactive” each time. In assay [7], the Potency entry was “inactive”. For the same compound, the max response in assay [3] was 9.81%.
For the compound `CC[C@H](O)C(C[C@H](C)N(C)C)(c1ccccc1)c1ccccc1`, the Potency entry in assay [1], in assay [8], in assay [9], in [4], in assay [5] and in [6] was “inactive” throughout. Further, the outcome in assay [2] was inactive.
As to `N[C@@H]1C[C@H]1c1ccccc1`, the Potency entry in assay [1], in assay [8], in [9], in [4], in [5] and in assay [6] was “inactive” in each case. For the same compound, the Potency result in assay [7] was “inactive”. For the same compound, in [2], the result was inactive. For the same compound, the max response in assay [3] is 1.46%.
With `C=CC1(C)OC(=O)N(c2cc(Cl)cc(Cl)c2)C1=O` (stereo unspecified), the Potency result in [1], in [8], in [9], in assay [4], in assay [5] and in assay [6] was “inactive” throughout. In addition, the Potency entry in [7] was “inactive”. The max response in assay [3] was -8.21% and -20%.
For `CCC(C)C(C)(COC(N)=O)COC(N)=O` (stereo unspecified), the Potency entry in [1], in assay [9], in assay [4], in assay [5] and in assay [7] was “inactive” each time. In addition, in assay [2], the outcome was inactive. In addition, the max response in assay [3] was 3.68%.

The record behind these values is PubChem BioAssay (Tox21).
